In PubChem BioAssay AID686978 (National Center for Advancing Translational Sciences (NCATS), 2013):
Among all 420,000 compounds or so, about 64,000 (15%) were called active. Inconclusive results (about 27%) are left out. The call rests on the fitted dose curve; in most records, active means well fitted inhibition curve with a large enough effect; inconclusive means small, poorly fitted or top-dose-only effect; inactive means flat fitted curve, though single readings scatter. Only a sample is shown.

Assay: qHTS for Inhibitors of human tyrosyl-DNA phosphodiesterase 1 (TDP1): qHTS in cells in absence of CPT; further: nearly all actives have a fitted effect of over 55% in size
Details: DT40 Tdp1-/- hTDP1 cells, no CPT, ATP luminescence, 48 h; activity change, negative = growth inhibition: at 46.2 µM (top of the series)
In short: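 Compound effects on proliferation are scored in DT40 Tdp1-/-;hTDP1 cells in the absence of CPT. ATP levels (CellTiter-Glo luminescence) are recorded after a ≥48 hr, 37 °C incubation.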
On the % scale 0 is the no-effect control and ±100 the full control effect; potency means the concentration at half of the fitted maximal effect.

| Structure (SMILES) | activity change, negative = growth inhibition | Potency |
| --- | --- | --- |
| CC1CC(C)CN(CCCNC(=O)c2csc3c2CCCCC3)C1 (stereo not given) | -2.49% (inactive) | – |
| CCN(Cc1ccncc1)C(=O)c1cccc(S(=O)(=O)N2CCOCC2)c1 | -1.97% (inactive) | – |
| CCOc1cc2c(Cl)ncnc2c(OCC)c1OCC | -0.504% (inactive) | – |
| CC(C)C(OC(=O)c1cccs1)C(=O)NC1CCCCC1 (stereo not given) | -21.2% (inactive) | – |
| CN1CCN(C2=NCCO2)CC1 | -3.09% (inactive) | – |
| CN(c1ccc(OCC(=O)OCC(=O)Nc2cccc([N+](=O)[O-])c2)cc1)S(=O)(=O)c1ccc(F)cc1 | 6.72% (inactive) | – |
| COc1ccc(Cl)cc1C=CC=NNC(=O)c1ccncc1 | -17.1% (inactive) | – |
| Cc1ccc(O)c(NC(=O)c2cc(-c3ccco3)on2)c1 | -20.7% (inactive) | – |
| O=C(O)CC(Cc1ccccc1)C(=O)Nc1ccc([N+](=O)[O-])cc1 (stereo not given) | -13.4% (inactive) | – |
| COc1ccc(CC(N)c2csc(NC(=O)Nc3ccc(C(C)C)cc3)n2)cc1 (stereo not given) | – | 6.51 µM (active) |
| NC(=O)NCCCC(=O)O | 25.5% (inactive) | – |
| C=CCNC(=O)c1ccccc1SCc1c(C)noc1C | 5.86% (inactive) | – |
| CN(Cc1ccccc1)C(=O)COC(=O)/C=C/c1ccc2c(c1)OCO2 | 5.6% (inactive) | – |
| COc1cccc(CNc2nc3nc4c(c(=O)n3[nH]2)CCC4)c1 | -4.84% (inactive) | – |
| Cc1ccc(C(=O)NCC(c2cccs2)N(C)C)cc1S(=O)(=O)N1CCOCC1 (stereo not given) | 19.3% (inactive) | – |
| Cc1c(C(=O)NCc2ccccc2Br)oc2ccc3c(c12)C(=O)CC(C)(C)O3 | – | 16.4 µM (active) |
| O=C(NC1CC2CCCC(C1)N2C(=O)N1CCCCC1)C1CCCCC1 (stereo not given) | -8.22% (inactive) | – |
| COCCCNC(=O)Cn1cc(C(=O)C2CC2)c2ccccc21 | -8.41% (inactive) | – |
| CC(=O)CSc1nc(CCc2ccccc2)c(C#N)c(=O)[nH]1 | -5.37% (inactive) | – |
| CCCCNC(=O)c1cc(-c2ccc(Cl)c(Cl)c2)on1 | -18.6% (inactive) | – |
| COc1ccccc1NC(=O)C1=C(C)NC2=C(C(=O)CCC2)C1c1ccc(C)o1 (stereo not given) | -2.13% (inactive) | – |
| Cc1ccc(SCc2c(C(=O)N/N=C/c3cccnc3)nnn2-c2nonc2N)cc1 | -26.9% (inactive) | – |
| O=C(Nc1cccc(C(=O)N2CCCC2)c1)c1ccccc1 | -29.9% (inactive) | – |
| Cc1ccc(Cn2ccc(NC(=O)C3C4CCC(C4)C3C(=O)O)n2)cc1 (stereo not given) | -23.8% (inactive) | – |

| Structure (SMILES) | activity change, negative = growth inhibition | Potency |
| --- | --- | --- |
| COCCNC(=O)C(OC(=O)c1cccs1)c1ccc(F)cc1 (stereo not given) | -11.5% (inactive) | – |
| Cc1onc(C(=O)NN)c1C(=O)N1CCN(C(c2ccccc2)c2ccccc2)CC1 | -18.3% (inactive) | – |
| CCC(C(=O)NC1CCCCC1)N(C(=O)c1snc(C(N)=O)c1N)c1ccc(OC)cc1OC (stereo not given) | – | 23.1 µM (active) |
| COc1ccc(S(=O)(=O)NCC(=O)NC2CC2)cc1OC | 25.6% (inactive) | – |
| Cc1nnsc1S(=O)(=O)Cc1ccccc1Cl | – | inactive |
| CCC(=O)Nc1cccc(NC(=O)CSc2nnnn2C2CCCC2)c1 | -14.2% (inactive) | – |
| Cc1cc(Cl)ccc1N1C(=O)CC(SCCC(=O)O)C1=O (stereo not given) | -7.11% (inactive) | – |
| CCOc1ccc(NC(=O)c2ccc(NC(=O)C3CCCO3)cc2)cc1 (stereo not given) | -1.68% (inactive) | – |
| NS(=O)(=O)c1ccc(NC(=S)NC(=O)c2cccnc2)cc1 | -5.24% (inactive) | – |
| CC(C)(C)c1nnc(N/N=C/c2ccc(O)cc2)n(N)c1=O | -21.3% (inactive) | – |
| O=c1[nH]c2ccc(S(=O)(=O)N3CCCC3)cc2[nH]1 | -28.6% (inactive) | – |
| COC(=O)[C@@H](NC(=O)Nc1cc(Cl)ccc1C)C(C)C | -2.95% (inactive) | – |
| CC(=O)c1ccc(NC(=O)c2sc3nc4n(c(=O)c3c2C)CCCCC4)cc1 | – | 13 µM (active) |
| C=CCn1c(SCc2ccc(C(=O)NCCO)cc2)nc2ccccc2c1=O | -14.1% (inactive) | – |
| Cc1ccccc1Nc1c([N+](=O)[O-])ccc2nonc12 | -9.27% (inactive) | – |
| CCC(=O)NC(NCC1CCCO1)C(Cl)(Cl)Cl (stereo not given) | -1.9% (inactive) | – |
| COc1ccccc1N(CC(=O)NC1CCCC1)C(=O)C1(C)CC(=O)N=C2C=CC(C)=CN21 (stereo not given) | -26.7% (inactive) | – |
| Cc1csc(=O)n1CCC(=O)OCC(=O)NNC(=O)c1ccc(Br)cc1 | -14.1% (inactive) | – |
| CCCCNC(=O)C[C@@H]1C[C@@]2(C(=O)OCC)CCC=C2N(Cc2ccco2)C1=O | -10.6% (inactive) | – |
| CC1(Cc2ccccc2C#N)C(=O)Nc2ccc(-c3ccc4[nH]ccc4c3)cc21 (stereo not given) | – | 4.11 µM (active) |
| CCc1cc2c(cc3c(=O)n(CC(=O)N4CCN(c5cc(Cl)ccc5C)CC4)nc(CC)n32)s1 | -27.1% (inactive) | – |
| Cc1ccc(S(=O)(=O)c2nc(-c3cccs3)oc2N2CCCCC2)cc1 | – | 23.1 µM (active) |
| COc1ccc(CN(C)C(=O)Cc2c[nH]c3ccccc23)c(OC)c1OC | -23.1% (inactive) | – |
| CCc1cccc(C)c1NC(=O)COC(=O)Cc1ccsc1 | -18.7% (inactive) | – |

| Structure (SMILES) | activity change, negative = growth inhibition | Potency |
| --- | --- | --- |
| Cc1cc(N)n2nc(-c3ccc(C(C)(C)C)cc3)cc2n1 | – | 25.9 µM (active) |
| CC(C)Cc1nnc(NC(=O)CCNC(=O)c2ccccc2Cl)s1 | 0.833% (inactive) | – |
| COc1cccc(CC(=O)Nc2nc(-c3ccc(OC)c(OC)c3)cs2)c1 | – | 18.4 µM (active) |
| O=C(O)CCCn1c(=O)c2cccn2c2ccc(F)cc21 | – | 7.31 µM (active) |
| CN(C)/N=C/c1cn(-c2ccccc2)nc1-c1cccnc1 | -26.2% (inactive) | – |
| O=C(Nc1ccn(Cc2ccccc2)n1)c1n[nH]c([N+](=O)[O-])c1Cl | -23.2% (inactive) | – |
| Cc1ccc(C)c(Cn2c(=O)n(CCC(=O)NCc3ccc4c(c3)OCO4)c(=O)c3sccc32)c1 | – | inactive |
| CCCCCCCCCCCC(=O)O | -27.7% (inactive) | – |
| Cc1cc(C)c(C#N)c(SCc2[nH]nc3c2C(c2ccccc2)C(C#N)=C(N)O3)n1 (stereo not given) | -2.46% (inactive) | – |
| O=C(O)c1cc(S(=O)(=O)N(Cc2ccccc2)c2cccc(C(F)(F)F)c2)ccc1Cl | 3.29% (inactive) | – |
| N#C/C(=C\c1ccccc1F)c1nc2ccccc2c(=O)[nH]1 | -10.4% (inactive) | – |
| CCCc1nc2ccccc2c(=O)n1/N=C/c1ccc(O)c(O)c1 | – | 16.4 µM (active) |
| CC(CNC(=O)Cn1cnc2c(OCc3ccccc3)ncnc21)c1ccccc1 (stereo not given) | -19.5% (inactive) | – |
| CCC(C)OC(=O)C(C)Oc1ccc(-c2ccccc2)cc1 (stereo not given) | -4.46% (inactive) | – |
| O=C(OCc1nnc(-c2ccccc2)o1)c1ccc2c(c1)C(=O)N(CCc1ccccc1)C2=O | -6.81% (inactive) | – |
| CC(C)C(C)NC(=O)COc1ncnc2ccccc12 (stereo not given) | 2.12% (inactive) | – |
| CN(C)C(=O)c1cccc(-c2cnc3sc(NCc4ccc5c(c4)OCO5)nn23)c1 | – | 13 µM (active) |
| COc1ccccc1NC(=O)C1=C(C)Nc2nnnn2C1c1cccc(Br)c1 (stereo not given) | 5.32% (inactive) | – |
| COc1cc2[nH]c(=S)n(CCN3CCCCC3C)c(=O)c2cc1OC (stereo not given) | -19.2% (inactive) | – |
| CC1Cc2ccccc2N1C1=CC(=O)CC(C)(C)C1 (stereo not given) | 3.77% (inactive) | – |
| CC(C)C(c1nnnn1C1CCCC1)N1CCN(c2ccccc2F)CC1 (stereo not given) | – | 18.4 µM (active) |
| Cc1ccc(Nc2c(O)nc[nH]c2=O)cc1C | -1.29% (inactive) | – |
